aDG glyco up: increases alpha dystroglycan glycosylation; actives 0.22% (n = 360,000); activation, % at 10 µM; AID 624168; Pro5-aDG cells, alpha-DG glycosylation AlphaScreen (IIH6); 0% Pro5, 100% B10-LARGE cell signal;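 active = activation of at least 8% versus controls, or a plate z-score of at least 8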;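 note: Pro5 are CHO cells carrying HIG-tagged alpha-DG that lacks glycosylation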
HSP90 refold inh: HSP90 refolding inhibition in rabbit reticulocyte lysate | luciferase refolding luminescence, 3 h | inhibition, % at 5.6 µM | actives 0.91% (n = 290,000) | AID 1789;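 active = inhibition above the screen-wide mean plus 3 SD, computed separately per campaign, cut at about 16% in these data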;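 note: 0% = DMSO wells and 100% = 60 µM geldanamycin wells; inhibitors lower the luminescence because luciferase stays unfolded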
EBV LMP1 NFkB: Epstein-Barr LMP1 NF-kappaB reporter inhibition; LMP1-induced NF-kappaB luciferase reporter cells, luminescence; inhibition, % at 12.5 µM; actives 0.69% (n = 350,000); in the data active = inhibition above about 41%; inconclusive = no clear call, values can overlap the other calls;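 note: 0% = neutral control wells and 100% = reference inhibitor control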
LGR2 inh: Drosophila LGR2 receptor signaling inhibition; HEK293 LGR2, CRE-luciferase, bursicon-stimulated, 4 h; inhibition, % at 9.99 µM; actives 0.35% (n = 380,000);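 active = drop in luminescence signal, shown as inhibition above about 50% in the replicate tests, limit read from the data, passing the limit was not always enough; inconclusive = probably only some replicates passing the limit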;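 note: agonist challenge used bursicon conditioned medium at about half maximal strength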
TWEAK-Fn14 inh: inhibitors of TWEAK-Fn14 interaction signaling; inhibition, % at 10 µM; TWEAK-stimulated Fn14 reporter cells, luciferase luminescence, 8 h; actives 2% (n = 360,000); AID 1159606; in the data active = inhibition above about 50%
TROY NFkB inh: blocks TROY-dependent signaling in reporter cells. Q293 LMP1-TROYcd NF-kB luciferase reporter, 4 h. inhibition, % at 10 µM. actives 0.98% (n = 360,000). AID 1347056;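 active = compounds whose plate-normalised and pattern-corrected inhibition of the luciferase reporter signal at the single screening dose is 50% or more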
Numbers without * were called inactive; ? = inconclusive; . = no result shown. Most compounds without a hit are left out; they make up all but 2.6% or so of the library.

SMILES	aDG glyco up	HSP90 refold inh	EBV LMP1 NFkB	LGR2 inh	TWEAK-Fn14 inh	TROY NFkB inh
S=c1[nH]nc(-c2ccc(Cl)cc2Cl)n1-c1ccc2c(c1)OCCO2	0	3	-9	.	-23	-27
CN(C)c1ccc(C=NNC(=O)c2cccc3ccccc23)c(Cl)c1	0	.	74*	-17	-19	-6
CC(=O)N(/N=C1\Sc2ccccc2C1=O)c1ccccc1	0	11	-39	.	28	-6
CCCc1[nH]nc2c1C(C1CCCCC1)C(C#N)=C(N)O2 (stereo not drawn)	0	2	-4	.	55*	7
Cc1[nH]nc(S(=O)CC(=O)O)c1[N+](=O)[O-] (stereo not drawn)	0	2	-4	28	61*	88*
CC(=O)Nc1ccc(Br)c2ccccc12	0	0	-1	.	5	2
CC1CCN(CCCNS(=O)(=O)c2cc(Br)cc3c2N(C(=O)C2CC2)CC3)CC1	0	-2	-8	2	73*	-2
O=C(N/N=C/c1ccc2cccnc2c1)c1ccco1	0	14	20	42	52*	32
N#CC(C#N)=C(Nc1ccc(F)cc1)SCc1cccc(F)c1	1	3	18	53*	49	53*
Cc1cccc(S(=O)(=O)N[C@@H]2CC[C@H](CCNC(=O)c3cnccn3)O[C@@H]2CO)c1	.	.	.	8	.	.
CCOC(=O)N1CCN(Cc2c(F)cccc2F)CC1	0	-8	5	-1	71*	.
CC(C)CN(C(=O)CSc1ncnc2ccccc12)C1CCS(=O)(=O)C1 (stereo not drawn)	0	.	6	3	8	2
Cc1ccc(NC(=O)N2CCCc3ccccc32)cc1	0	0	-4	-79	-11	-5
COc1cccc(NC(=O)C[C@H]2CC[C@@H]3[C@@H](COc4ccc(NC(C)=O)cc4C(=O)N3C)O2)c1	.	.	.	-7	.	.
COCC(=O)N(C[C@H]1N[C@H](CO)[C@@H]1c1ccc(-c2cccnc2)cc1)C(C)C	.	.	.	6	.	.
COc1ccc2[nH]cc(C(=O)CCl)c2c1	0	1	-10	18	57*	12
CCOc1cccc(C2/C(=C(/O)c3ccc4c(c3)CC(C)O4)C(=O)C(=O)N2CCN2CCOCC2)c1 (stereo not drawn)	0	1	-2	0	-6	-11
CC(=NNC(=S)N1CCC1)c1ccccn1	0	.	50*	39	40	-13
CO[C@@H]1CN(C)C(=O)c2ccc(NC(C)=O)cc2OC[C@H](C)N(Cc2cc(F)ccc2F)C[C@@H]1C	.	.	.	1	.	.
O=c1c2ccccc2cnn1-c1nc2ccccc2[nH]1	0	92*	85*	100*	97*	89*
O=C(C[C@@H]1C[C@@H]2c3cc(NC(=O)NC4CCCCC4)ccc3O[C@@H]2[C@@H](CO)O1)NC1CCCC1	.	.	.	-18	.	.
Cc1ccc(C)c(NC2=C(Cl)C(=O)OC2OC(=O)c2ccco2)c1 (stereo not drawn)	0	1	-1	5	59*	-1
Cc1ccccc1S(=O)(=O)NCC[C@H]1CC[C@H](NC(=O)Nc2cccc(Cl)c2)[C@@H](CO)O1	.	.	.	-18	.	.
Cc1nc(N2CCN(c3ccccc3)CC2)[nH]c(=O)c1CCC(C)C	-1	-2	0	14	60*	2
CO[C@@H]1CN(C)C(=O)c2ccc(NC(=O)C3CC3)cc2OC[C@@H](C)N(Cc2cncnc2)C[C@@H]1C	.	.	.	15	.	.
CCOc1ccc(N2C(=O)CSC2=S)cc1	0	1	4	18	33	23
C[C@H]1CCCCO[C@H](CN(C)C(=O)Nc2ccc(C(F)(F)F)cc2)[C@@H](C)CN([C@@H](C)CO)C(=O)c2cc(NC(=O)C3CCCCC3)ccc2O1	.	.	.	19	.	.
CC(=O)Nc1ccc(S(=O)(=O)Nc2ccc3[nH]c(=O)[nH]c3c2)cc1	0	-1	-5	-9	54*	19
Cc1ccc(S(=O)(=O)N(C)C[C@H]2Oc3ccc(NC(=O)CCC(F)(F)F)cc3CC(=O)N([C@@H](C)CO)C[C@@H]2C)cc1	.	.	.	-22	.	.
CC(C)NC(=O)N(C)C[C@@H]1Oc2ccc(NC(=O)CCCN(C)C)cc2C(=O)N([C@H](C)CO)C[C@H]1C	.	.	.	12	.	.

High-throughput results: PubChem, several laboratories
